# Results reported in PubChem BioAssay (NCI).
# About 83,000 compounds went through this panel and 20% of them were active in at least one assay; those are over-represented in the sample as a whole.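 For each line, cells grew in 96-well plates with the test compound present at a single concentration for 48 hours.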 Active and inactive are the calls of the source. Rule for the calls: active = growth percent below 10; inactive = the rest.
# Tested on: NCI-H322M lung
# Assay: NCI-60 one-dose screen, 48 h (100 = growth as untreated, 0 = no growth, -100 = all killed)
# Conditions: 10 µM unless noted
row,Structure (SMILES),growth
1,CC[C@H](C)[C@H](NC(=O)c1ccccn1)C(=O)N(C)[C@H](C[C@@H](OC(C)=O)c1nc(C(=O)N[C@@H](Cc2ccccc2)C[C@H](C)C(=O)OC)cs1)C(C)C,58.2% (inactive)
2,O=[N+]([O-])c1cnc[nH]1,121% (inactive)
3,CC(=O)O[C@H]1CC[C@]2(C)[C@H]3CC[C@]4(C)[C@@H](OC(C)=O)CC[C@H]4[C@@H]3[C@@H](C)[C@]2(O)C1,106% (inactive)
4,CCN(CC)CCOC(=O)C(OC(C)C)(c1ccccc1)c1ccccc1,99.6% (inactive)
5,O=C1NC(=O)C(=Cc2cccn2CCCCCn2c3ccccc3c(=O)c3ccccc32)C(=O)N1,98.3% (inactive)
6,COc1ccc(Nc2ccc([N+](=O)[O-])cc2[N+](=O)[O-])cc1CN(CCCl)CCCl,45.8% (inactive)
7,CCCC[C@H](NC(=O)[C@H]1CCCCN1C)C(=O)N(C)[C@H](C[C@@H](OC(C)=O)c1nc(C(=O)N[C@@H](Cc2ccccc2)C[C@H](C)C(=O)OCC)cs1)C(C)C,32.9% (inactive)
8,Nc1c(F)cc(-c2nc3cc(F)ccc3[se]2)cc1F,70.8% (inactive)
9,COC(=O)[C@H](Cc1ccccc1)NC(=O)c1csc([C@@H](C[C@H](C(C)C)N(C)C(=O)[C@@H](NC(=O)[C@H]2CCCCN2C)C2CC2)OC(C)=O)n1,46.1% (inactive)
10,COC(=O)[C@@H](C)C[C@H](Cc1ccccc1)NC(=O)c1nc([C@@H](C[C@H](C(C)C)N(C)C(=O)[C@@H](NC(=O)[C@H]2CC(=O)CCN2C)C(C)C)OC(C)=O)sc1C(C)C,30.1% (inactive)
11,CC(C)=CCC[C@H](C(=O)O)[C@@H]1CC[C@]2(C)C3=C(CC[C@@]12C)[C@@]1(C)CC[C@H](O)C(C)(C)[C@@H]1CC3,84.2% (inactive)
12,C=CC[PH+](c1ccccc1)c1ccccc1.C=CC[PH+](c1ccccc1)c1ccccc1.[Cl][Pt][Cl],101% (inactive)
13,CN1CCC(O)(c2ccc(F)cc2)C(C(=O)c2ccc(F)cc2)C1 (stereo unspecified),98.7% (inactive)
14,COc1ccc2c(c1)c(-c1nc(-c3c[nH]c4ncccc34)cs1)cn2CCN1CCOCC1,57.3% (inactive)
15,COC(=O)[C@@H](C)C[C@H](Cc1ccccc1)NC(=O)c1csc([C@@H](C[C@H](C(C)C)N(C)C(=O)[C@@H](NC(=O)[C@H]2CCCCN2C)C(C(F)(F)F)C(F)(F)F)OC(C)=O)n1,37% (inactive)
16,CN1CC(=O)N(O)C1(C)c1cccnc1 (stereo unspecified),98.7% (inactive)

row,Structure (SMILES),growth
1,COc1cc(/C=C/[N+](=O)[O-])cc(OC)c1,84.6% (inactive)
2,CC12CCC3C(CCC4Cc5[nH]c6ccccc6c5CC43C)C1CCC2O (stereo unspecified),43% (inactive)
3,COC(=O)C12CC(NC(=O)c3csc([C@@H](C[C@H](C(C)C)N(C)C(=O)[C@@H](NC(=O)[C@H]4CCCCN4C)C(C)C)OC(C)=O)n3)(C1)C2,41.9% (inactive)
4,CC1CN1CCCCN1CC1C (stereo unspecified),101% (inactive)
5,CC(=O)O[C@H](C[C@H](C(C)C)N(C)C(=O)[C@@H](NC(=O)[C@H]1CCCCN1C)C(C)C)c1nc(C(=O)NC2CCC(C(=O)O)CC2)cs1 (stereo partly specified),72.4% (inactive)
6,CC[C@H](C)[C@@H]([C@@H](CC(=O)N1CCC[C@H]1[C@H](OC)[C@@H](C)C(=O)N[C@H](C)[C@@H](O)c1ccccc1)OC)N(C)C(=O)[C@@H](NC(=O)[C@@H](NC)C(C)C)C(C)C,50.8% (inactive)
7,CCNc1nc(Cl)nc(NCC)n1,100% (inactive)
8,CCOP(=O)(NC[C@H]1O[C@](O)(CO)[C@@H](O)[C@@H]1O)OCC,112% (inactive)
9,CCCc1cc(O)c2c3c(c(=O)oc2c1)CN(C)CC3,42.9% (inactive)
10,CCCCN1CCCC[C@@H]1C(=O)N[C@H](C(=O)N(C)[C@H](CCc1nc(C(=O)N[C@@H](Cc2ccccc2)C[C@H](C)C(=O)OC)cs1)C(C)C)[C@@H](C)CC,71.1% (inactive)
11,O=C([O][Hg][CH2]C1COCC([CH2][Hg][O]C(=O)c2ccccc2)O1)c1ccccc1 (stereo unspecified),110% (inactive)
12,CN[C@]1(c2ccccc2Cl)CCCC[C@H]1NCCCN1CCN(C)CC1,106% (inactive)
13,Cn1cc(-c2csc(-c3cn(CCN4CCOCC4)c4ccc(F)cc34)n2)c2cccnc21,73.3% (inactive)
14,CC(C)CCC1(CCCl)C(=O)NC(=O)NC1=O,101% (inactive)
15,O=C(CCCC1CCCCC1)OCC(Cl)(Cl)Cl,104% (inactive)
